High-throughput results: PubChem BioAssay, National Center for Advancing Translational Sciences (NCATS)
Sampled rows, rich in hits. Any-hit rate of the full collection: about 7.3%.
SMN2 splice enh = increases expression of the SMN2 splice variant; HEK293 SMN2-luciferase splicing reporter, luminescence, 30-36 h; Potency, µM (series often up to 46.1 µM), hits mostly activators; hit rate 2.8% among 210,000; note: nearly all actives have a fitted effect of over 55% in size
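HEK293 cells carry an SMN2 minigene-luciferase reporter in which exon 7 inclusion puts luciferase in frame. Cells were seeded at 2000 cells/well, attached for 10-12 hours, then exposed to compounds for 30-36 hours at 37C before ONE-Glo luminescence.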
ELG1 genotoxic = induces genotoxicity in HEK293T cells with luciferase-tagged ELG1. HEK293T ELG1-luciferase reporter, luminescence, 16 h. Potency, µM (doses to about 46 µM), usual class: activators. hit rate 1.3% among 330,000. AID 504466; note: nearly all actives have a fitted effect of over 60% in size
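DMSO vehicle served as control against compound-treated ELG1-luciferase HEK293T cells; exposure lasted 16 hr at 37 °C and 5% CO2, followed by ONE-Glo luminescence detection after 30 min.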
p53 reactivation = restores transcriptional activity of mutant p53. H1299 p53-A138V BP100-luciferase reporter, luminescence, 24 h. Potency, µM (series often up to 92.2 µM), most hits filed as activators. hit rate 0.063% among 320,000. AID 504706; note: nearly all actives have a fitted effect of over 45% in size
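H1299 (p53-null), stable ts p53-A138V + BP100-Luc; 1000 cells/well, Opti-MEM/10% FBS; cpd 4 pt, 1:5; 24 h, 37 deg C, 5% CO2; detection reagent 10 min RT; luminescence.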
NPC1 prom act = activators of NPC1 promoter; Huh7 NPC1 promoter luciferase reporter, 24 h; hit rate 2.4% among 320,000; AID 485313; Potency, µM (top dose mostly 9.22 µM), most hits filed as activators; note: nearly all actives have a fitted effect of over 60% in size
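Luminescence read-out of NPC1 promoter-driven luciferase in stably transfected Huh7 cells; compounds delivered in DMSO and left 24 h at 37C, 5% CO2, qHTS titration format.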
FLuc modulator = counter-screen for miR-21 project: firefly luciferase inhibitors or activators; P08659; purified FLuc, Km substrates, luminescence inhibition; Potency, µM (series often up to 57.5 µM), most hits filed as inhibitors; hit rate 6.9% among 360,000; note: nearly all actives have a fitted effect of over 55% in size
Target sequence (P08659 whole entry, looked up): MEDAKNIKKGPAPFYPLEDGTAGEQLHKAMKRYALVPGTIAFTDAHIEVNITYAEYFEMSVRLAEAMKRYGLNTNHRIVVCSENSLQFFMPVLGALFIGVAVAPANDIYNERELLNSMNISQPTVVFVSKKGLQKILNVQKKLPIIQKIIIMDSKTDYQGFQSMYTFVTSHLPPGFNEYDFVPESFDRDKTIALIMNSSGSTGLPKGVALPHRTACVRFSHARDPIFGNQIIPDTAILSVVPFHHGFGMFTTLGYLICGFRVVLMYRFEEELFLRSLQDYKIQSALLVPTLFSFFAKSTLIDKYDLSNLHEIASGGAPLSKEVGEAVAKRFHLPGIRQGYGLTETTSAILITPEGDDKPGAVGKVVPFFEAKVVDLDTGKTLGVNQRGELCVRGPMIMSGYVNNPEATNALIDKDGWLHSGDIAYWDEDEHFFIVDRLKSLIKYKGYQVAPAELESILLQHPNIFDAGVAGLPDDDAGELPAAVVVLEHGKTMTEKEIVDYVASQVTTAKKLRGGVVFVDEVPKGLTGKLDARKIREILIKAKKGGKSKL
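Biochemical qHTS of compounds, final roughly 60 µM downward over six points, against 10 nM purified firefly luciferase using Km concentrations of substrates (10 uM D-luciferin, 10 uM ATP) in Tris acetate pH 7.5 buffer; luminescence output.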
Rab9 prom act = activators of Rab9 promoter. Potency, µM (titrated, usually from 9.22 µM), most hits filed as activators. hit rate 2.8% among 320,000. Huh7 Rab9 promoter-luciferase reporter, luminescence, 24 h; note: nearly all actives have a fitted effect of over 60% in size
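Quantitative HTS format; Huh7 Rab9-luciferase reporter cells (1500/well) receive compound 2 h post-plating, incubate 24 h at 37 °C, then get luciferase reagent for 10 min before luminescence reading.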
Hits are given with their value; i = inactive; ? = inconclusive; nt = no result shown; [ ] = remark or other dose. Calls come from the whole dose curve; as a rule, active = well fitted curve in the direction sought with a large enough effect; inconclusive = small, poorly fitted or top-dose-only effect, or another doubt; inactive = no such curve, though single readings can be large; an effect the other way counts as inactive or inconclusive.

SMILES	SMN2 splice enh	ELG1 genotoxic	p53 reactivation	NPC1 prom act	FLuc modulator	Rab9 prom act
COc1ccc(CCC(=O)Nc2cc3c4c(c2)CC(=O)N4CCC3)cc1	nt	i	i	i	i	i
CCn1c(/C=C/c2ccc(O)c(O)c2)nc2ccccc2c1=O	nt	i	i	i	i	i
CC(=O)N1CCN(c2ccc(NC(=O)c3cccc(Cl)c3)cc2)CC1	nt	?	i	2.24µM	?	?
C(=C\n1nnc2ccccc21)/c1ccccn1	nt	?	?	2µM	4.3µM	1.1µM
C=CCN1C=CC(=C/C=C(/C#N)C(=O)OCC)C=C1	1.41µM	7.31µM	?	2.51µM	2.39µM	2µM
CC(C)Cn1c(CCCNC(=O)c2ccc(F)cc2)nc2ccccc21	i	i	i	i	i	i
Cc1ccc(C(=O)Nc2nc(C)c(C)s2)o1	14µM	?	?	?	6.7µM	3.2µM
Cc1cc([N+](=O)[O-])cc(/C=N/n2c(C)nc3ccccc3c2=O)c1O	nt	i	i	i	i	i
Cc1ccsc1C(=O)NCCc1c[nH]c2ccccc12	nt	?	?	?	19µM	?
CC(C)(C)OC(=O)N1CCC(c2c(C(=O)NCCN3CCc4ccccc4C3)cnn2-c2ccc(F)cc2)CC1	nt	nt	nt	nt	i	nt
CC(=O)c1cccc(NC(=O)NCc2ccc3c(c2)OCO3)c1	nt	i	i	i	?	i
Cc1ccc(C(=O)Nc2ccc3c(c2)OCCO3)cc1	nt	0.58µM	i	0.28µM	0.43µM	0.32µM
O[C@@H]1COC(Nc2ccc(N=Nc3ccccc3)cc2)C[C@@H]1O (stereo partly specified)	nt	?	i	?	0.34µM	3.2µM
Cc1cc(C)c2c(CC(=O)Nc3c(C(=O)c4ccc(F)cc4)oc4ccccc34)coc2c1	i	nt	nt	nt	i	nt
COc1cccc(/C=N/Nc2ncnc3scc(-c4ccccc4)c23)c1OC	i	i	i	i	12µM	i
Cc1c(NC(=O)c2sc3ccccc3c2Cl)cccc1-c1nc2ccccc2o1	i	nt	nt	nt	i	nt
Cc1cc(C(=O)COC(=O)C23CC4CC(CC(O)(C4)C2)C3)c(C)n1-c1c(C)n(C)n(-c2ccccc2)c1=O	i	i	i	i	i	i
CN1/C(=C/C(=O)C2CCC2)Sc2ccccc21	?	?	?	?	16.9µM	?
COc1ccc(-c2nnc(SC(C)C(=O)Nc3c(C)n(C)n(-c4ccccc4)c3=O)o2)cc1 (stereo unspecified)	i	i	i	i	i	i
CC(C)(C)c1ccc(OCc2ccc(C(=O)NN)o2)cc1	nt	?	i	0.4µM	15µM	0.79µM
CCOc1cc(C(=O)O/N=C(\N)c2ccccn2)cc(OCC)c1OCC	nt	i	i	i	?	i
Cc1ccccc1-c1nc(-c2ccc(NC(=O)c3ccc(Br)o3)cc2)no1	i	?	?	?	?	?
Cc1cc(C)cc(NCc2ccncc2)c1	nt	i	nt	i	i	i
COc1cccc(C(=O)Nc2cccc(SC)c2)c1	?	9.2µM	?	i	9.53µM	?
O=C(NCCN1CCCC1)c1ccc(CS(=O)(=O)c2c(Cl)cccc2Cl)o1	i	i	i	i	i	i
SMILES	SMN2 splice enh	ELG1 genotoxic	p53 reactivation	NPC1 prom act	FLuc modulator	Rab9 prom act
Cc1ccc2nc(-c3cccs3)oc(=O)c2c1	i	i	i	i	9.53µM	i
Brc1ccc(-c2ncc(-c3ccccc3)cn2)cc1	7.94µM	0.82µM	i	0.501µM	0.426µM	0.708µM
COc1ccc(-c2cc(C(F)(F)F)nc(SCC(=O)N3CC(C)OC(C)C3)n2)cc1OC (stereo unspecified)	i	i	i	i	i	i
Nc1c2c(nc3ccc(Br)cc13)N(c1ccccc1)CC2	i	i	i	i	?	i
CCOC(=O)N1CCN(C(=O)/C=C/c2c(C)nn(-c3ccc(F)cc3)c2Cl)CC1	i	i	i	i	i	i
O=C1C(Cl)=C(NS(=O)(=O)c2ccc([N+](=O)[O-])cc2)C(=O)c2ccccc21	nt	i	i	i	27µM	i
Nc1nc(COc2ccc(Cl)cc2)cs1	i	?	i	?	?	?
COc1ccc2nc(NC(=O)c3ccco3)sc2c1	nt	0.58µM	i	0.316µM	0.536µM	0.112µM
N=c1n(CCN2CCCCC2)c2ccccc2n1CC(=O)c1ccc(Cl)c(Cl)c1	nt	i	i	i	i	i
COc1ccc(-c2noc(CCC(=O)Nc3cc(OC)ccc3OC)n2)cc1	i	i	i	i	?	i
COC(=O)Nc1nc2c(s1)CCCC2	i	?	?	i	i	i
Cc1ccc(CNc2ncnc3c2cnn3-c2ccc(Cl)cc2)cc1	nt	nt	nt	nt	i	nt
CCOC(=O)N1CCC(N2C(=O)c3ccccc3C2Nc2ccc3c(c2)OCCO3)CC1 (stereo unspecified)	i	?	?	i	21µM	i
Cc1nn(-c2ccccc2)c(C)c1/C=N/NC(=O)c1cc(-c2cccs2)[nH]n1	i	i	i	i	13.5µM	i
Cc1cccc(C(=O)Oc2ccc3ccc(O)cc3c2)c1	nt	i	nt	i	24µM	i
COc1ccc(OCC(=O)Nc2ccccc2Cl)cc1	nt	i	i	i	i	i
O=C(Nc1ccccc1Cl)N1CCC2(CC1)Oc1ccccc1C(=O)N2Cc1ccc(F)cc1	nt	nt	nt	nt	i	nt
COc1ccc(Nc2nc(-c3sc(C)nc3C)cs2)c(OC)c1	nt	i	i	i	?	i
CN(C)c1ccc(-c2nc(N(C)Cc3ccco3)c3ccccc3n2)cc1	10µM	nt	nt	nt	nt	nt
CC12CC[C@@H]3c4ccc(OP(=O)(O)O)cc4CCC3C1CCC2=O (stereo partly specified)	i[9.22 µM]	nt	nt	nt	nt	nt
O=C(COC(=O)Cc1ccsc1)Nc1ccc(Br)cc1	nt	i	i	i	?	i
CC(=O)c1ccc(N2Cc3ccccc3C2=NC(=O)c2cccs2)cc1	14.1µM	?	i	?	?	?
Cc1cc(C)n2nc(C(=O)NNC(=O)c3ccc(Cl)cc3)nc2n1	nt	i	i	i	i	i
Cc1ccccc1NC(=O)c1c(NC(=O)c2ccccc2)sc2c1CCC2	i	nt	nt	nt	?	nt
O=C(NC(=S)NCc1ccccc1)c1ccc(Br)o1	nt	i	i	i	i	i
